High-throughput results: PubChem BioAssay, National Center for Advancing Translational Sciences (NCATS)
CtBP-E1A inh: qHTS Assay for Inhibitors of the CtBP/E1A Interaction. AlphaScreen GST-E1A/His-CtBP binding, 1536-well; stronger effect = lower value. 340,000 tested, 0.49% active. activity change, % (no concentration beside the values); in the data active means activity change below about -65%; inconclusive means mostly about -30% to -63%; further: on the % scale 0 is the no-effect control and ±100 the full control effect
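Steps: dispense buffer (Tris pH 8.0, NaCl 300 mM, TCEP 1 mM, BSA, Tween 20); add 5X protein mix (GST-E1A, His-CtBP, 125 nM each); pin 23 nL compound; 2 h at 37 °C, dark; add 5X beads (50 ug/mL); 1 h; read.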
BAZ2B inh: qHTS Assay for Inhibitors of BAZ2B; AlphaScreen BAZ2B-H3K14Ac peptide displacement; Potency, µM (highest dose often 114 µM), inactives show at the top dose activity change, negative = inhibition, hits mostly inhibitors; 360,000 tested, 4.4% active; AID 504333, 2011; further: potency means the concentration at half of the fitted maximal effect; on the % scale 0 is the no-effect control and ±100 the full control effect; nearly all actives have a fitted effect of over 60% in size
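BAZ2B (50 nM) with biotin-H3(5-23)K14Ac peptide (50 nM) in PBS pH 7.4, 0.01% Tween-20, preformed 30 min, then compound 30 min at room temperature; top concentration 110uM. AlphaScreen streptavidin donor/nickel chelate acceptor beads (10 ug/mL final), 20 min dark, signal read.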
G9a block: qHTS Assay for Inhibitors of Histone Lysine Methyltransferase G9a | 350,000 tested, 8.8% active | Histone-lysine N-methyltransferase EHMT2 (Homo sapiens), Q96KQ7 | Potency, µM (series often up to 102 µM), without a hit: top-dose activity, negative = inhibition, hits mostly inhibitors | G9a H3K9 monomethylation, AlphaScreen, 2 h; further: potency means the concentration at half of the fitted maximal effect; on the % scale 0 is the no-effect control and ±100 the full control effect; nearly all actives have a fitted effect of over 75% in size
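Compounds were preincubated with 20 nM G9a for 15 min, after which biotinylated H3K9 peptide (500 nM) and SAM (20 uM) started a 2 h room-temperature reaction. Monomethylated product was quantified by antibody-based AlphaScreen chemiluminescence.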
Six1-Eya2 inh: qHTS Assay for Inhibitors of the Six1/Eya2 Interaction. AlphaScreen GST-Six1/His-Eya2 binding, biochemical; stronger effect = lower value. activity change, % (no concentration beside the values). Homeobox protein SIX1 (Homo sapiens) + Protein phosphatase EYA2 (Homo sapiens), …. 360,000 tested, 0.56% active; in the data active means activity change below about -65%; inconclusive means mostly about -30% to -63%; further: on the % scale 0 is the no-effect control and ±100 the full control effect
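Compounds are tested against tagged Six1 and Eya2 proteins bridged by glutathione donor and nickel acceptor beads; after a one-hour incubation at 37 °C without light, AlphaScreen emission is recorded.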
HP1b chromo inh: HTS for Inhibitors of HP1-beta Chromodomain Interactions with Methylated Histone Tails; Chromobox protein homolog 1 (Homo sapiens), P83916; AlphaScreen HP1-beta / biotin-H3K9me3 peptide binding; Potency, µM (highest dose often 114 µM), without a hit: at the highest dose activity change, negative = inhibition, actives largely listed as inhibitors; 390,000 tested, 0.56% active; further: potency means the concentration at half of the fitted maximal effect; nearly all actives have a fitted effect of over 70% in size
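HP1-beta protein (50 nM final) preincubated 30 min at room temperature with biotinylated H3(1-18)K9me3 peptide (50 nM) in PBS pH 7.4, 0.01% Tween-20, then compound added for 30 min. AlphaScreen streptavidin donor/nickel chelate acceptor beads (10 ug/mL final), 30 min dark, luminescence read.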
JMJD2A Tudor inh: qHTS Assay for Inhibitors of JMJD2A-Tudor Domain; Lysine-specific demethylase 4A (Homo sapiens), O75164; AlphaScreen JMJD2A-Tudor / H3K4me3 peptide binding; Potency, µM (titrated, usually from 114 µM), without a hit: at the highest dose activity change, negative = inhibition, actives largely listed as inhibitors; 390,000 tested, 4.4% active; AID 504339, 2011; further: potency means the concentration at half of the fitted maximal effect; on the % scale 0 is the no-effect control and ±100 the full control effect; nearly all actives have a fitted effect of over 50% in size
Target sequence (O75164 whole entry, looked up, the tested form may be a part): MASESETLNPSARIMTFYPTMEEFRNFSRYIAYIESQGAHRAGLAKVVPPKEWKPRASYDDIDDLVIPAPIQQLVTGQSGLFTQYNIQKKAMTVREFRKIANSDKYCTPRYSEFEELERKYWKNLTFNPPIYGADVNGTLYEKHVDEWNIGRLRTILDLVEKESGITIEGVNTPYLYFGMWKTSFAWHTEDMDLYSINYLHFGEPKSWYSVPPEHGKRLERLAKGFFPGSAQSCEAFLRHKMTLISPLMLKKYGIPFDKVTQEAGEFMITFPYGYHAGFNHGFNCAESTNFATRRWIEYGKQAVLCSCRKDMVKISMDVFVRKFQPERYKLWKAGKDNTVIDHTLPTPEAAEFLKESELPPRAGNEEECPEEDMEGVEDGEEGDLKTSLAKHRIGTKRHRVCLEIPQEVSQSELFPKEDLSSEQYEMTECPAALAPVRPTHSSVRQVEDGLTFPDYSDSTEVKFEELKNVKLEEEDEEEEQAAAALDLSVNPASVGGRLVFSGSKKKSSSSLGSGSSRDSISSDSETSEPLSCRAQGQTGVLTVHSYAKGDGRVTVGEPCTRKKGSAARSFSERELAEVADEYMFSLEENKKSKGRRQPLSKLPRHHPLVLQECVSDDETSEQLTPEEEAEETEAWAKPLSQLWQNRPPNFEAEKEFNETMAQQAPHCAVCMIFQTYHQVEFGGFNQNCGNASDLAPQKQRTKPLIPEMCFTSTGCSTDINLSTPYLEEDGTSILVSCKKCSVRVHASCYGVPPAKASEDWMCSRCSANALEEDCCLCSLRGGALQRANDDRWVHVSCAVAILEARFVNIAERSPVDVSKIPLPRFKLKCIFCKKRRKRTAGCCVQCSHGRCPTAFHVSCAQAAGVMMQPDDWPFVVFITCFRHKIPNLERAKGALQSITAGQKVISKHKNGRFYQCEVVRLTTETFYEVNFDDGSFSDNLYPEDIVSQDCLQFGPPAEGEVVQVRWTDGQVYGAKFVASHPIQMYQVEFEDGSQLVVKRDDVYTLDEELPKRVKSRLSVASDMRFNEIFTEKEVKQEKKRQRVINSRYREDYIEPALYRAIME
* hit, by the source's call; ? = inconclusive; / = no result shown; ! = not active in a repeat; [ ] = remark or other dose. Only some compounds are listed: those with a hit (about 10% of all), similar ones and a draw of the others. Unless noted, the call rests on the fitted dose curve; in most records, active means well fitted inhibition curve with a large enough effect; inconclusive means small, poorly fitted or top-dose-only effect; inactive means no such curve, though single readings can be large or run the other way.

SMILES	CtBP-E1A inh	BAZ2B inh	G9a block	Six1-Eya2 inh	HP1b chromo inh	JMJD2A Tudor inh
S=C(NCC1CCCO1)N1CCN(c2cccc(Cl)c2)CC1 (centres undefined)	/	-7%	2%	3	33%	-20%
O=C1C(O)=CC(=C(c2ccccc2)c2ccccc2)c2ccccc21	?	/	/	?	13µM*	14µM*
COc1ccc(N(C(=O)c2ccc(C(C)(C)C)cc2)S(=O)(=O)c2ccc(Cl)cc2)cc1	/	-8%	3%[59 µM]	/	18%	-18%
O=S(=O)(c1ccc(Cl)cc1)c1nc(-c2ccccc2Br)oc1N1CCOCC1	/	?	-43%[59 µM]	/	-6%	?
COc1cc(OC)c(OC)cc1/C=C1\Oc2cc(OS(C)(=O)=O)ccc2C1=O	-11	-35%	40µM*	-25	-4%	?
O=C(O)CN(CC(=O)O)CC(=O)O	-96*	/	/	-73*	46%	32µM*
CCOC(=O)c1c(S(=O)(=O)N2CCC(C(=O)Nc3cccc(C)n3)CC2)c(C)n(C)c1C	/	1%	3%[59 µM]	/	25%	-5%
OCC[C@@H]1C[C@H](O)[C@@H](O)[C@]2(OCCc3cc(Cl)ccc32)O1	6	/	/	8	/	/
CCOC(=O)[C@]12CCCC=C1N(Cc1ccco1)C(=O)[C@H](CC(=O)N1CCCC1)C2	-23	/	/	17	/	/
CCN/N=C(\Cc1nc2ccccc2[nH]1)c1ccccc1	-1	-7%	16%	-2	31%	-31%
CC(C)c1ccccc1-n1c(SCC(=O)c2ccc3c(c2)NC(=O)CO3)nc2ccccc2c1=O	-4	-11%	40µM*	-8	-3%	-26%
COc1ccc(N=C2SCC(c3ccc(C)cc3)=NN2CCO)cc1	-16	?	50µM*	-5	-10%	-34%
CC(C)N1CCNCC1	/	-20%	?	4	23%	-20%
Cc1noc(-c2ccccc2OCC(=O)Nc2cccc([N+](=O)[O-])c2)n1	/	?	?	/	-21%	50µM*
Cc1cccc(N(C(=O)c2snc(C(N)=O)c2N)C(C(=O)NCC2CCCO2)c2cccs2)c1 (centres undefined)	/	1%	10%	4	34%	-19%
COc1ccc2[nH]c(=S)[nH]c2c1	-5	10%	4.5µM*	0	16%	56µM*
COC[C@@H]1CCCN1[C@@H]1CS(=O)(=O)N[C@H]1COCc1ccccc1	9	/	/	5	/	/
CC(=O)N1CCN(c2ccc(N)cc2)CC1	/	?	-13%[2.33 µM]	/	18%	-14%
Cc1ccc(CNc2nc3ccc(C)cc3n3nnnc23)cc1	/	2%	11%[59 µM]	/	32%	-7%
NS(=O)(=O)c1ccc(NC(=O)CSc2n[nH]c(=O)n2Cc2ccccc2)cc1	2	1%	?	4	14%	-4%
CNc1ncnc2c1ncn2[C@H]1CN(Cc2ccc3c(c2)OCO3)C[C@@H](CO)O1	7	/	/	-1	/	/
CCCCOC(=O)Nc1ccc(N2CCOCC2)cc1	-4	-8%	7.1µM*	-3	8%	-22%
CN(CC(=O)Nc1ccc(N2CCOCC2)cc1)C(=O)CCCOc1ccc(Cl)cc1Cl	-16	?	20µM*	?	5%	-29%
O=C(O)c1cc2ncc(-c3[nH]ncc3[N+](=O)[O-])cn2n1	-20	-21%	-47%	-21	-24%	79µM*
CCOC(=O)c1cnc2ccccc2c1Nc1ccc(C(=O)O)cc1	5	-30%	?	-8	37%	-8%
SMILES	CtBP-E1A inh	BAZ2B inh	G9a block	Six1-Eya2 inh	HP1b chromo inh	JMJD2A Tudor inh
Cc1nnc(NC(=O)CCSCCC(=O)Nc2nnc(C)s2)s1	/	50µM*	50µM*	-6	-17%	50µM*
Oc1c(C(Nc2nc3ccccc3s2)c2ccco2)ccc2cccnc12 (centres undefined)	-16	50µM*	25µM*	-73*	-4%	?
Cc1ccc(Sc2ccc(CN3CCCCC3)cc2[N+](=O)[O-])cc1	/	?	18µM*	-8	?	35µM*
CCn1nc(C(=O)Nc2ccccc2N2CCCC2)c2ccccc2c1=O	?	40µM*	25µM*	-29	?	35µM*
COc1ccc(C(OCC(O)CNC(C)c2ccccc2)c2ccc(OC)cc2)cc1 (centres undefined)	-20	-22%	-4%	-5	-15%	-29%
O=C(O)c1ccccc1SC1CC(=O)N(c2ccccc2)C1=O (centres undefined)	-15	-20%	?	12	18%	?
COc1ccc(C2=CSC3=C(C(=O)c4cccc(S(=O)(=O)N(C)C)c4)CCN23)cc1	-4	-27%	8.9µM*	-7	14%	?
CC/C(=N\NC(=S)Nc1cccc(C)c1)c1ccccc1	-29	?	?	-17	?	50µM*
O=S(=O)(Cc1ccccc1)N1CCN(Cc2c(F)cccc2Cl)CC1	16	-2%	35µM*	5	23%	0%
C=C(C)CN(CC)C(=O)CSc1ccc(S(=O)(=O)N2CCN(C)CC2)cn1	13	9%	45µM*	0	38%	-4%
C=CC[C@@H](CC(=O)NCCO)C(=O)NC[C@@H](OC(=O)[C@H](CC=C)CC(=O)OC(C)(C)C)c1ccccc1	-16	/	/	-1	20%	-9%
Cc1ccccc1Cn1ccc(NC(=O)c2cc3ncc(Br)cn3n2)n1	/	50µM*	-37%	9	33%	-11%
COc1cc(C(=O)NCc2nnc(SCC(=O)Nc3cc(C)on3)o2)cc(OC)c1OC	1	/	1%	-2	27%	-5%
O=C(CN1CCN(Cc2ccccc2)CC1)c1ccccc1	12	-34%	79µM*	3	34%	-16%
Cc1cc(N/N=C/c2c[nH]c3ccccc23)c2ccccc2n1	1	-35%	/	15	10%	-16%
CCOC(=O)c1sc(NC(=O)c2ccccc2C(=O)O)c(C(=O)OCC)c1C	-17	-15%	-30%	-4	20%	-7%[11.4 µM]
COc1ccc(CCN(Cc2cc3ccc(C)cc3n3nnnc23)C(C)=O)cc1OC	0	5%	-15%	-4	-7%	11µM*
CC1CCCN(C(=O)CSc2cnc3ccccc3n2)C1 (centres undefined)	5	-2%	-8%[59 µM]	0	23%	-6%
